Measured values: the supplement of paper PMC11732987, “Enantioselective OTUD7B fragment discovery through chemoproteomics screening and high-throughput optimisation” (Communications Chemistry, 2025)

How the values were obtained:
Assay in all cases: log2 ratio of Biotin-Ahx-Ub-VS probe labelling (fragment/DMSO); higher = less target engagement (more negative = stronger competition), active = hit call of the paper (q ≤ 0.05, log2 ratio ≤ -1)
Details in all cases: compound concentration: 200 uM; treatment time: 3 h
USP42 = target: T1, USP42 (UniProt Q9H9J4)
T1 sequence (whole entry): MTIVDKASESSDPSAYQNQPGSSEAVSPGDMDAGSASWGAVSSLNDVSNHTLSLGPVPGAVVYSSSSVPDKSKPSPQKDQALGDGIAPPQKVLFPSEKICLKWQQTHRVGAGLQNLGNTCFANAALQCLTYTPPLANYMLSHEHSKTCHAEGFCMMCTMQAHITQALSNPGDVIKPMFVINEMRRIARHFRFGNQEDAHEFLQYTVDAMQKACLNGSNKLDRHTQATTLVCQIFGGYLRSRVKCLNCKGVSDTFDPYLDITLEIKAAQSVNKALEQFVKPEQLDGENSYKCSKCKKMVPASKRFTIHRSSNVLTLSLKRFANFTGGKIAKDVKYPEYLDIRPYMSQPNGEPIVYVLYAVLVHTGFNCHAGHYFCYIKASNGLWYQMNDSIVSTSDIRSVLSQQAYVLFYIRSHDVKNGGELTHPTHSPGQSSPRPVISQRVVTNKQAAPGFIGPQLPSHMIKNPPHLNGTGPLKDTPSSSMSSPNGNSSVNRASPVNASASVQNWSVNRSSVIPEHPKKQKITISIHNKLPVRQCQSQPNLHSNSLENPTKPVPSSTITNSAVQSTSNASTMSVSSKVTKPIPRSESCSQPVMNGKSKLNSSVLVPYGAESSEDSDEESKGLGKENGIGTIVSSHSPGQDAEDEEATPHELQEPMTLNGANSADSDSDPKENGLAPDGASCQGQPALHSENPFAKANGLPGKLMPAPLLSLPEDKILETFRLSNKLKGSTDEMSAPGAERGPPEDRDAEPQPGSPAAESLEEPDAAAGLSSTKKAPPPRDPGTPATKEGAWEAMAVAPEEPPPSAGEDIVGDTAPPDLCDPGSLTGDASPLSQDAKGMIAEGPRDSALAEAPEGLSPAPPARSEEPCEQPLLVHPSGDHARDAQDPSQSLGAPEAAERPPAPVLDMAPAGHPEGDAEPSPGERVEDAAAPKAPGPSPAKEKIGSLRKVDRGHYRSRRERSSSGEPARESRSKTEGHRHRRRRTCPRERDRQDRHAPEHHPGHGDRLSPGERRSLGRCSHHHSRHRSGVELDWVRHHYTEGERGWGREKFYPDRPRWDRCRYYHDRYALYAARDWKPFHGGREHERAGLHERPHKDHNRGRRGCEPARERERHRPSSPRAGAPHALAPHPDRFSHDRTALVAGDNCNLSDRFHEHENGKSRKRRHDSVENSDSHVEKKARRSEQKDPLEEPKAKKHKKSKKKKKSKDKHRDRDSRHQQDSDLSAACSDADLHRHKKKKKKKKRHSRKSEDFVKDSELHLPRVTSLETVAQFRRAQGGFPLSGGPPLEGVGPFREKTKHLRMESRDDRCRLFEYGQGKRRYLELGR
Outline: (§1)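 HEK293T lysate (495 µg per sample, in Tris/CHAPS/IGEPAL buffer with protease inhibitors) was exposed in triplicate for 3 h to fragment at 200 µM or to vehicle, then to Biotin-Ahx-Ub-VS at 0.5 µM final for 1 h. Labelled DUBs were enriched on NeutrAvidin, digested with LysC and trypsin, and analysed by diaPASEF LC-MS/MS. Spectronaut label-free quantities were normalised to the global median, and values are average log2 ratios of fragment over vehicle from an unpaired t-test. Only proteins with ≥2 unique peptides were used.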

USP46 = USP46 (UniProt P62068)
Outline: as §1

USP47 = target: T2, USP47 (UniProt Q96K76)
T2 sequence (whole entry): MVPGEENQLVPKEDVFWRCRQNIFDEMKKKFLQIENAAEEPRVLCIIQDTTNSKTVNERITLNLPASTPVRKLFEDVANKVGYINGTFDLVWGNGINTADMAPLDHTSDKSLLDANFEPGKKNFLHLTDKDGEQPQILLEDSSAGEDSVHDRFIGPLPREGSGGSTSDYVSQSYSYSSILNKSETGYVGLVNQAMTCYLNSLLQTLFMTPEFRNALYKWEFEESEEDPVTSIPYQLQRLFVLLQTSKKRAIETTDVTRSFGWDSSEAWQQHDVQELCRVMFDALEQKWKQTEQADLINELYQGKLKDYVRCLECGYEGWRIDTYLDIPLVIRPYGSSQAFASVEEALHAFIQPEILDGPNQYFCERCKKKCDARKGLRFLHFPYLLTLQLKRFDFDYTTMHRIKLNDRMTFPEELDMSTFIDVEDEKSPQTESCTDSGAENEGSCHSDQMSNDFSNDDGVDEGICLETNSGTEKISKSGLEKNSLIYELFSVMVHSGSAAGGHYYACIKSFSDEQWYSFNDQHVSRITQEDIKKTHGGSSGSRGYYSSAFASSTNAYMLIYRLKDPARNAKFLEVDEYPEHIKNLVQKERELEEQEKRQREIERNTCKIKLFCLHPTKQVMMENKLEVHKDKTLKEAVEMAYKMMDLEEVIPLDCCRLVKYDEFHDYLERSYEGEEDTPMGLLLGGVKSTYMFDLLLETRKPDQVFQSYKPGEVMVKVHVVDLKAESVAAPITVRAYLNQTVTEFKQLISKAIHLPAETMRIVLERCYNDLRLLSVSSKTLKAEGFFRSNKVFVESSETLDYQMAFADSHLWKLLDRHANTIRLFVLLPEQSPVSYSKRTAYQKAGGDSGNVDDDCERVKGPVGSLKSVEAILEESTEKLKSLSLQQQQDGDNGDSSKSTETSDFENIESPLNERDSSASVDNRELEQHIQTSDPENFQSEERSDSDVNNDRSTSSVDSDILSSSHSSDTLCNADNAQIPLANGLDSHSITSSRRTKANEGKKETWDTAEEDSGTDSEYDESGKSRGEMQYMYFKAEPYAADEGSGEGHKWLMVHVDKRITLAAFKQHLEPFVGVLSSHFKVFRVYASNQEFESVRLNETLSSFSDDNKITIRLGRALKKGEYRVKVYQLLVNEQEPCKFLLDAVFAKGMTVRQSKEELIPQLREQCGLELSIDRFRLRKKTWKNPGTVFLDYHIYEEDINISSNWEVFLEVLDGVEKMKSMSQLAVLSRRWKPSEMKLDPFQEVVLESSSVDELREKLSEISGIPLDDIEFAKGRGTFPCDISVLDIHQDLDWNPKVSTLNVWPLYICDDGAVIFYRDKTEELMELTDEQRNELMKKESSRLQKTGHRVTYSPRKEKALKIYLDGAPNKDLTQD
Outline: as §1

USP48 = target: T3, USP48 (UniProt Q86UV5)
T3 sequence (whole entry): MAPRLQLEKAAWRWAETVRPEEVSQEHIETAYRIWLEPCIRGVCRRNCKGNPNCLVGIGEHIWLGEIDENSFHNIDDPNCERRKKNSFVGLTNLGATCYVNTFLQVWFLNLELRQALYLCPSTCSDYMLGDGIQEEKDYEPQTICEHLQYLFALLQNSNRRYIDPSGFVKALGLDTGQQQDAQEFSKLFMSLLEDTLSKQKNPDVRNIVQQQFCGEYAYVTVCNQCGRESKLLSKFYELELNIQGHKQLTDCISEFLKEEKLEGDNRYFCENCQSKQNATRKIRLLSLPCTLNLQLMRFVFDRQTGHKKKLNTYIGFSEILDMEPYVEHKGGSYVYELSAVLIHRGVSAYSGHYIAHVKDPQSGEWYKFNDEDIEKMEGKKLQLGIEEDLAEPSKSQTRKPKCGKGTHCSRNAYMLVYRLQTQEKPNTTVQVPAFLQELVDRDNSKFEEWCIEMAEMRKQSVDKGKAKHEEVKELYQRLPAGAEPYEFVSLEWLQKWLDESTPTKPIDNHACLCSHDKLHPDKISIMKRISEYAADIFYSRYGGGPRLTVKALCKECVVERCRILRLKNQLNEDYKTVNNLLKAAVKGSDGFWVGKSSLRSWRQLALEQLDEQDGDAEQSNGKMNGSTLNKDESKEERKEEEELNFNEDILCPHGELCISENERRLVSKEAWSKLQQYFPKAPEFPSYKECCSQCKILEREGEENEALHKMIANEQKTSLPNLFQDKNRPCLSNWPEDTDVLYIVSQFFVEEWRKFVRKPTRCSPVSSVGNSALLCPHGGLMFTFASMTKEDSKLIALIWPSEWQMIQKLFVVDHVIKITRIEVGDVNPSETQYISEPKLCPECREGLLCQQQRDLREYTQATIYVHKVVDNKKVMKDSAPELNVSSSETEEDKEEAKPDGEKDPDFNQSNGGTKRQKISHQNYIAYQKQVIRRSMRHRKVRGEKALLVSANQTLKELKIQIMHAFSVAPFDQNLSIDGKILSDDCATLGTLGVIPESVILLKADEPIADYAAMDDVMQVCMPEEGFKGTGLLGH
Outline: as §1

USP5 = target: T4, USP5 (UniProt P45974)
T4 sequence (whole entry): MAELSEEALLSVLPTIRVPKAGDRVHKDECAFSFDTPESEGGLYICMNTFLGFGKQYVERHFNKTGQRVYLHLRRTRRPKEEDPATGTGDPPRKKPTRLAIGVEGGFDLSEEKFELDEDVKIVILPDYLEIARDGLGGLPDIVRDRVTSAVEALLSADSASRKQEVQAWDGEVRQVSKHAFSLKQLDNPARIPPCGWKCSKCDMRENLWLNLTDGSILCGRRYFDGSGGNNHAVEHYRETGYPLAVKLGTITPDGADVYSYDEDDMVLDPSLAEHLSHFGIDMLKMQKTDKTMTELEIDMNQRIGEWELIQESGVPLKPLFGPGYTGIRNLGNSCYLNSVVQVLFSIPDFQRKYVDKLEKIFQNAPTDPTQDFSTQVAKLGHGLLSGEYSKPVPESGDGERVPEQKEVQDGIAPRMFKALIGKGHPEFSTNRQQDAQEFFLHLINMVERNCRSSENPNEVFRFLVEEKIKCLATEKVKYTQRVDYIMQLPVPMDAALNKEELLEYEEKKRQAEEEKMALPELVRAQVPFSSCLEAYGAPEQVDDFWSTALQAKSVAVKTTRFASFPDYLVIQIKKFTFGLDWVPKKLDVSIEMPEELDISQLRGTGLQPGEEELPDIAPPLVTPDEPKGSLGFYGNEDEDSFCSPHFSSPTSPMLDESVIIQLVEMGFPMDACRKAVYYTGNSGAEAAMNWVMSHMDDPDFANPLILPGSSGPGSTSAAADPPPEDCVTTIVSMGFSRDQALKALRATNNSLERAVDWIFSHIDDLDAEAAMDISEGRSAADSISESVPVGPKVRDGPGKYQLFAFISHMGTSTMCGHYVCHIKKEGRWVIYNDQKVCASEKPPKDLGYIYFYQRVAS
Outline: as §1

USP54 = USP54 (UniProt Q70EL1)
Outline: as §1

USP7 = USP7 (UniProt Q93009)
Outline: as §1

USP8 = target: T5, USP8 (UniProt P40818)
T5 sequence (whole entry): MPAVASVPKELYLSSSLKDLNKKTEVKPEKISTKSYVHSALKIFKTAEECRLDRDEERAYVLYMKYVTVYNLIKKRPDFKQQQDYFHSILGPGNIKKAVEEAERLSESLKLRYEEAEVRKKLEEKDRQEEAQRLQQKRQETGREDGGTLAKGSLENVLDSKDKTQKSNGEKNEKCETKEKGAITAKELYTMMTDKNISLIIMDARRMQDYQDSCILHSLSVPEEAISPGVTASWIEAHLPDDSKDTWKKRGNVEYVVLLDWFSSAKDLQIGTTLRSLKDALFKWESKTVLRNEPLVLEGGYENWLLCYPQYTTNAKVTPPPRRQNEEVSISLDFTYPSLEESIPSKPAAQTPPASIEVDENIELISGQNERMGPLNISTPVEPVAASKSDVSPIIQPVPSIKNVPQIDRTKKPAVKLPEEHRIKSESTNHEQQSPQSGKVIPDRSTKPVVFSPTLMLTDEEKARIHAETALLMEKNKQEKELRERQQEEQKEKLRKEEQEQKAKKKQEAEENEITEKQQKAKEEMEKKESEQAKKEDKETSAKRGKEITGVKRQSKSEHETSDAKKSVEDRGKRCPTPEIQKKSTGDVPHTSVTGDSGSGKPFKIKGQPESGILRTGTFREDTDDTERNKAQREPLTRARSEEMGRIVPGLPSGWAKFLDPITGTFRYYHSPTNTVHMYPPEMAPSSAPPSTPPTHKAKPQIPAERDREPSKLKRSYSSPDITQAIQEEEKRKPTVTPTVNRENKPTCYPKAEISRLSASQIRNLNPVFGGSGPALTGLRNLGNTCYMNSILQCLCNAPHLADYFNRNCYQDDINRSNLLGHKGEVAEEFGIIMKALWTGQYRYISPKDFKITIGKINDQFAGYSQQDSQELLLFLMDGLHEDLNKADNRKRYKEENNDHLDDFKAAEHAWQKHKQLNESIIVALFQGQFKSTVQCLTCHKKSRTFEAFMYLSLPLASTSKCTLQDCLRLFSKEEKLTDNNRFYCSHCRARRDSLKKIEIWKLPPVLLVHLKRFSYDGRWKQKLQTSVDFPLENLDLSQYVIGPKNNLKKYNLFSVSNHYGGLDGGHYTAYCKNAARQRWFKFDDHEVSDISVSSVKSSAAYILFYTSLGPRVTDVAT
Outline: as §1

Measured: log2 ratio of Biotin-Ahx-Ub-VS probe labelling

Sequence of USP7 (Q93009 whole entry, looked up): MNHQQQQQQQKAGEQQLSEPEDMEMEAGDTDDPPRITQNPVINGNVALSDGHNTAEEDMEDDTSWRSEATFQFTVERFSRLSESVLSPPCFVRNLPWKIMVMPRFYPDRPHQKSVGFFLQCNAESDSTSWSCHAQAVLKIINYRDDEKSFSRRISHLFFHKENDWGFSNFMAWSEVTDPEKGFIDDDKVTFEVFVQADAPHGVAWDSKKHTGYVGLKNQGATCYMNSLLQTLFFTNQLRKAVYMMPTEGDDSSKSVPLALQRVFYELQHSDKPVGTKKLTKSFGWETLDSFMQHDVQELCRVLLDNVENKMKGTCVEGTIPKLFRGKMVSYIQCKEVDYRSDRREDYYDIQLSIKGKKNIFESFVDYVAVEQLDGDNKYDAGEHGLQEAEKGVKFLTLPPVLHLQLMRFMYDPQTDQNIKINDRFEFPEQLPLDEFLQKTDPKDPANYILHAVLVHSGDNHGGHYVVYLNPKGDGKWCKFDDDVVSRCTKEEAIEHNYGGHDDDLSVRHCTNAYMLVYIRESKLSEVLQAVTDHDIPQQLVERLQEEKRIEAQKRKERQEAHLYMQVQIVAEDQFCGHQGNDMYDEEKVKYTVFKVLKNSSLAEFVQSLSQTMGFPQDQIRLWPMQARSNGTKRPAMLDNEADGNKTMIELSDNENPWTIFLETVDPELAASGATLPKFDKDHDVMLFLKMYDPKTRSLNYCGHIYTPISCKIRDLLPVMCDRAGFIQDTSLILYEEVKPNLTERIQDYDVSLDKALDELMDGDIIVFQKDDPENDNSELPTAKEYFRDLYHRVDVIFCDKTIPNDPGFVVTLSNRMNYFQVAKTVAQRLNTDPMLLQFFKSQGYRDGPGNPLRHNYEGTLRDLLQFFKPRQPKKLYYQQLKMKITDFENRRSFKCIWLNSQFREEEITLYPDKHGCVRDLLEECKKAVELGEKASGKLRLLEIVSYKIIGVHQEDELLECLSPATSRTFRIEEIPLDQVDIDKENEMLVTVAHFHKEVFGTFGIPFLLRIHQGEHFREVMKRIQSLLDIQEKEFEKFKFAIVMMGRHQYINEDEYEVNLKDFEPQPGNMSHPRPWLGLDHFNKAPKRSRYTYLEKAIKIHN
Sequence of USP46 (P62068 whole entry): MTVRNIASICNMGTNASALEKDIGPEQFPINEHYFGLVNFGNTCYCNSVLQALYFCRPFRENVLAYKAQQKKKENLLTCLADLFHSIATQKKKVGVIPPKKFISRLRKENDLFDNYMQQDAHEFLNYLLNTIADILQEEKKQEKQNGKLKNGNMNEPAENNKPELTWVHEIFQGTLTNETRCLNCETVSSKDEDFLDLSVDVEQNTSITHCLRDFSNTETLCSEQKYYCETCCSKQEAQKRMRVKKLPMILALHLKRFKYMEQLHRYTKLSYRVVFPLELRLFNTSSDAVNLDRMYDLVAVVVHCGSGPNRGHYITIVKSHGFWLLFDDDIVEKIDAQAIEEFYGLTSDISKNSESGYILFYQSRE
Sequence of USP54 (Q70EL1 whole entry): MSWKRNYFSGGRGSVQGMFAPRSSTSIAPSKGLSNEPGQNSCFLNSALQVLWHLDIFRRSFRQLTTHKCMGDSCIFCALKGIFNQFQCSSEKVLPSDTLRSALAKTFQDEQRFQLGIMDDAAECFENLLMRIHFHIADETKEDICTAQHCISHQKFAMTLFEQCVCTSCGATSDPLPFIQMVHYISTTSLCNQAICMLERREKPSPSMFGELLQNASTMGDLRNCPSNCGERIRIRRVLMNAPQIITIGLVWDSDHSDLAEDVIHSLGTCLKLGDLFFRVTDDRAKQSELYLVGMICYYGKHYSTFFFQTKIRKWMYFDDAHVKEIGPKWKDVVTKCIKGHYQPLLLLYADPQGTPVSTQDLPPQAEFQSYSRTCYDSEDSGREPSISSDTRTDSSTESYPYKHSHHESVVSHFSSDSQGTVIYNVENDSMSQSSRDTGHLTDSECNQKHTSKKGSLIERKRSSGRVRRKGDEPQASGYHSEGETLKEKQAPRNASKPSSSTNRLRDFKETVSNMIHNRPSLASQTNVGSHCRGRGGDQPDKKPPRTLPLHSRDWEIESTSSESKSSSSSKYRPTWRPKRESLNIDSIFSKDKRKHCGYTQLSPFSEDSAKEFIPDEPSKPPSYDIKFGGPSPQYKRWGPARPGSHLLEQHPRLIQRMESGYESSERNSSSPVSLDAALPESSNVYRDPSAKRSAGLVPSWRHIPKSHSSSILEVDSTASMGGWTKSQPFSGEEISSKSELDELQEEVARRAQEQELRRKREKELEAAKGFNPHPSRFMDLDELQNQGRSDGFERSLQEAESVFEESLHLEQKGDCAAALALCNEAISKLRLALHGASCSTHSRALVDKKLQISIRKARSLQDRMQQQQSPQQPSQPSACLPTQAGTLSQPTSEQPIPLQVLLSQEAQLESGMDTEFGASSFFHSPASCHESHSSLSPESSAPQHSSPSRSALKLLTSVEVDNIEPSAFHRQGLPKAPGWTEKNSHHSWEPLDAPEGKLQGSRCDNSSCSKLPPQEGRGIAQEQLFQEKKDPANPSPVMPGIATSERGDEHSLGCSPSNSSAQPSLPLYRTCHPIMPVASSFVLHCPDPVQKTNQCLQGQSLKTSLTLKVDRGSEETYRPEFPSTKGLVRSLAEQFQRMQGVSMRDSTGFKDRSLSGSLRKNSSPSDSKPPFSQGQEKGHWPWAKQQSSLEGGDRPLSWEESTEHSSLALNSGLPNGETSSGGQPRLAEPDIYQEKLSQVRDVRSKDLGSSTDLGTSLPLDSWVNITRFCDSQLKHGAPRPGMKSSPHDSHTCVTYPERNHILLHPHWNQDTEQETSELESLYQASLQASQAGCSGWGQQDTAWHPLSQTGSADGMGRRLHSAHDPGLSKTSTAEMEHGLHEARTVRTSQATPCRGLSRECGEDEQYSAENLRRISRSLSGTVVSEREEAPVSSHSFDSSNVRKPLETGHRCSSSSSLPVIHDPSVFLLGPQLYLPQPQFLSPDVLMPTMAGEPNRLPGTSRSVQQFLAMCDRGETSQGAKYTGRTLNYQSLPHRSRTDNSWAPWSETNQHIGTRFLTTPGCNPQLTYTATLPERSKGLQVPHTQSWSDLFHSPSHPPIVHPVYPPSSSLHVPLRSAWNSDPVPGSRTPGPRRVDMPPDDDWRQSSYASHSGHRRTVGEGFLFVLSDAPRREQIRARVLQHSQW

O=C(CCl)NCc1ccc(Cl)cc1
inactive: USP42 0.175 | USP46 -0.0156 | USP47 -0.0592 | USP48 0.107 | USP5 -0.0207 | USP54 -0.625 | USP7 -0.206 | USP8 0.105
